Measurements reported in PubChem BioAssay.
Where “and” joins values, the source holds several entries; their conditions need not be identical. Identical values can stand only once. Results filed as inconclusive are left out. Calls of active or inactive are those of the source. Unless noted, no stated cut-off is given here; in the data, active means parasite load remaining mostly below about 12% (no sharp cut-off); inactive means mostly above about 10%.

Target: ATP-dependent translocase ABCB1 (Homo sapiens) (UniProt P08183)
Sequence (P08183 whole entry, looked up): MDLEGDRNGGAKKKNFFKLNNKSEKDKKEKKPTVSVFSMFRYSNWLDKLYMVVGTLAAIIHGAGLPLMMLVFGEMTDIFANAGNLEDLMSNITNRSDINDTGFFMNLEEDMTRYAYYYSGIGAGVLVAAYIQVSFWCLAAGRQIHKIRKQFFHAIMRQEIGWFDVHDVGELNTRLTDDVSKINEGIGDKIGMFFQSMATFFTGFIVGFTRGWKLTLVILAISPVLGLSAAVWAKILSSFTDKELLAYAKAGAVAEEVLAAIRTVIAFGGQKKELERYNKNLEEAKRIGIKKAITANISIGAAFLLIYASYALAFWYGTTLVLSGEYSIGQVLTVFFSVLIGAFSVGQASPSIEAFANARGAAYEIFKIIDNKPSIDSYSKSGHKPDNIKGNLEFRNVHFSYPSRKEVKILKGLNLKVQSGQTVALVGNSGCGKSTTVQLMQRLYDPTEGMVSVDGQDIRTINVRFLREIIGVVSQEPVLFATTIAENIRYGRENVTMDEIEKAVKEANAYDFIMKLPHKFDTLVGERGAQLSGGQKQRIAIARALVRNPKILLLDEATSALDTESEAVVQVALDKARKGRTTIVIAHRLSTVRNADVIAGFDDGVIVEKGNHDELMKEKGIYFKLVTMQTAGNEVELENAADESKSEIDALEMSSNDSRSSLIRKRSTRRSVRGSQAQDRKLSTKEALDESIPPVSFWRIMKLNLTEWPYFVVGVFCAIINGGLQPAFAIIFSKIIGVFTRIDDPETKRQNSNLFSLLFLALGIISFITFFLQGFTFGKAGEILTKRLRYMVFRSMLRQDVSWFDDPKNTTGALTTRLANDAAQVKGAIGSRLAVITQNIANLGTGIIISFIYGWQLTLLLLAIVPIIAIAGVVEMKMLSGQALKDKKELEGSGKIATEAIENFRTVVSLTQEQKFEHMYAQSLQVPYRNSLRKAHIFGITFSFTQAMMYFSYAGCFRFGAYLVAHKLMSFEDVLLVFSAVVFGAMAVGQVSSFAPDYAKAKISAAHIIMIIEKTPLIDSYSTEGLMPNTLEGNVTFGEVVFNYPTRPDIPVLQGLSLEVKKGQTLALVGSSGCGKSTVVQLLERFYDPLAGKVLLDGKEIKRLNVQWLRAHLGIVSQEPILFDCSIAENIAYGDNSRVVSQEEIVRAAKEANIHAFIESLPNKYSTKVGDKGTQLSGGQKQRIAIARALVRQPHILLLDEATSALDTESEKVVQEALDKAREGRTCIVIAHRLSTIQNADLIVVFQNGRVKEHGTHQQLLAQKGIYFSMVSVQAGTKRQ
Assay: P-glycoprotein substrate transport blockade – cell-based (AID 377; in the data active means fluorescence slope change above about 50%)
Conditions: MDR1-expressing cells, fluorescent substrate accumulation slope; stronger effect = higher value; concentration not given here

Row | Compound | fluorescence slope change
1 | CCc1cccc(CC)c1NC(=O)CN(CC(=O)O)CC(=O)O | -10% (inactive)
2 | CN1CCN(CCCN2c3ccccc3Sc3ccc(S(=O)(=O)N(C)C)cc32)CC1 | 52.4% (active)
3 | OC(CCCN1CCCCC1)(c1ccccc1)c1ccccc1 | 71.6% (active)
4 | CN1CCCN(C(c2ccccc2)c2ccc(Cl)cc2)CC1 (stereo not given) | 122% (active)
5 | C1CCN2C[C@@H]3C[C@@H](CN4CCCC[C@@H]34)[C@H]2C1 | 10.6% (inactive)
6 | Cc1c(-c2ccccc2)oc2c(C(=O)OCCN3CCCCC3)cccc2c1=O | 112% (active)
7 | NC(=O)OCC(O)COc1ccc(Cl)cc1 (stereo not given) | 58.8% (active)
8 | CN1CCCC(CC2c3ccccc3Sc3ccccc32)C1 (stereo not given) | 182% (active)

System: not listed separately
Assay: compounds altering viability of human ES cells (AID 493140; call rule not given here;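 further: cells exposed to compounds for four days before counting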)
Conditions: human embryonic stem cell survival screen; stronger effect = higher value

Row | Compound | survival
9 | CC(CNC1CCCCC1)OC(=O)c1ccccc1 (stereo not given) | 2.08 (inactive)
10 | C[C@]12CC[C@H]3[C@@H](CCC4=CC(=O)CC[C@@]43C)[C@@H]1CC[C@@H]2C(=O)CO | 2.75 (inactive)
11 | CCc1cccc(CC)c1NC(=O)CN(CC(=O)O)CC(=O)O | 10.9 (inactive)
12 | CCC(C)(CN(C)C)OC(=O)c1ccccc1 (stereo not given) | 26.8 (inactive)
13 | C/C(=C(\CCOP(=O)(O)O)SC(=O)c1ccccc1)N(C=O)Cc1cnc(C)nc1N | 11 (inactive)
14 | CC[N+](C)(CC)CCOC(=O)C1c2ccccc2Oc2ccccc21 | 18.2 (inactive)
15 | CN1CCN(CCCN2c3ccccc3Sc3ccc(S(=O)(=O)N(C)C)cc32)CC1 | 4.08 (inactive)
16 | OC(CCCN1CCCCC1)(c1ccccc1)c1ccccc1 | 12.2 (inactive)
17 | NS(=O)(=O)c1cc(C(=O)O)cc(N2CCCC2)c1Oc1ccccc1 | 11.5 (inactive)
18 | CC(C(=O)O)c1ccc(C(=O)c2ccccc2)s1 (stereo not given) | 11.3 (inactive)
19 | CN1CCCN(C(c2ccccc2)c2ccc(Cl)cc2)CC1 (stereo not given) | 4.08 (inactive)
20 | CCOC(=O)Nc1ccc2c(c1)N(C(=O)CCN1CCOCC1)c1ccccc1S2 | 4.83 (inactive)
21 | CCCNC(C)C(=O)Nc1c(C)csc1C(=O)OC (stereo not given) | 18.4 (inactive)
22 | NS(=O)(=O)c1cc2c(cc1Cl)NC(CC1CCCC1)NS2(=O)=O (stereo not given) | 5.92 (inactive)
23 | CN(C)CCn1nnnc1SCC1=C(C(=O)O)N2C(=O)[C@@H](NC(=O)Cc3csc(N)n3)[C@H]2SC1 | 7.25 (inactive)
24 | CC(C)(C)C(=O)OCOC(=O)[C@@H]1N2C(=O)[C@@H](NC(=O)[C@H](N)c3ccccc3)[C@H]2SC1(C)C | 8.83 (inactive)
25 | COCC(=O)Nc1c(I)c(C(=O)NCC(O)CO)c(I)c(C(=O)N(C)CC(O)CO)c1I (stereo not given) | 1.33 (inactive)
26 | Cc1c(-c2ccccc2)oc2c(C(=O)OCCN3CCCCC3)cccc2c1=O | 21.4 (inactive)
27 | NC(=O)OCC(O)COc1ccc(Cl)cc1 (stereo not given) | 16.6 (inactive)
28 | CCCCc1cc2ccccc2c(OCCN(C)C)n1 | 4.17 (inactive)
29 | C[N+]1(C)CCC(=C(c2ccccc2)c2ccccc2)CC1 | 14.4 (inactive)
30 | CC(C)NC[C@@H](O)COc1ccc(CC(N)=O)cc1 | 2.17 (inactive)
31 | CN1CCCC(CC2c3ccccc3Sc3ccccc32)C1 (stereo not given) | 1.75 (inactive)

System: not listed separately
Assay: P. berghei load reduction in hepatocytes – cell-based, HepG2, luciferase luminescence, HepG2 viability, primary screen (AID 624349);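 further: 100% = mean of DMSO negative control wells on the same plate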
Conditions: P. berghei liver stage in HepG2, luciferase luminescence, concentration not given here; parasite load remaining: stronger effect = lower value; viability: measured here: HepG2 viability without parasites

Row | Compound | parasite load remaining | viability
32 | Cc1cc2c(OCC(CNC(C)(C)C)OC(=O)c3ccccc3)cccc2[nH]1 (stereo not given) | 45.6% (inactive) | 114%
33 | CC(CNC1CCCCC1)OC(=O)c1ccccc1 (stereo not given) | 83.5% (inactive) | 92%
34 | C[C@]12CC[C@H]3[C@@H](CCC4=CC(=O)CC[C@@]43C)[C@@H]1CC[C@@H]2C(=O)CO | 95.4% (inactive) | 96.9%
35 | CCc1cccc(CC)c1NC(=O)CN(CC(=O)O)CC(=O)O | 77.8% (inactive) and 89.7% (inactive) | 111% and 80.2%
36 | COc1ccccc1Oc1c(NS(=O)(=O)c2ccc(C(C)(C)C)cc2)nc(-c2ncccn2)nc1OCCO | 23% (inactive) | 71%
37 | CCC(C)(CN(C)C)OC(=O)c1ccccc1 (stereo not given) | 38.1% (inactive) and 188% (inactive) | 56.2% and 90.3%
38 | C/C(=C(\CCOP(=O)(O)O)SC(=O)c1ccccc1)N(C=O)Cc1cnc(C)nc1N | 106% (inactive) | 102%
39 | CC[N+](C)(CC)CCOC(=O)C1c2ccccc2Oc2ccccc21 | 64.6% (inactive) | 67.1%
40 | CN1CCN(CCCN2c3ccccc3Sc3ccc(S(=O)(=O)N(C)C)cc32)CC1 | 35.2% (inactive) and 94.1% (inactive) | 47.9% and 85.3%
41 | OC(CCCN1CCCCC1)(c1ccccc1)c1ccccc1 | 29.2% (inactive) and 89.1% (inactive) | 45.7% and 89.8%
42 | NS(=O)(=O)c1cc(C(=O)O)cc(N2CCCC2)c1Oc1ccccc1 | 67.6% (inactive) | 80.6%
43 | CN(CCCCCCCCCCN(C)C(=O)Oc1cccc([N+](C)(C)C)c1)C(=O)Oc1cccc([N+](C)(C)C)c1 | 77.5% (inactive) | 106%
44 | CC(C(=O)O)c1ccc(C(=O)c2ccccc2)s1 (stereo not given) | 86.4% (inactive) and 106% (inactive) | 112% and 75.4%
45 | CN1CCCN(C(c2ccccc2)c2ccc(Cl)cc2)CC1 (stereo not given) | 48.8% (inactive) and 98.3% (inactive) | 42.5% and 88%
46 | CCOC(=O)Nc1ccc2c(c1)N(C(=O)CCN1CCOCC1)c1ccccc1S2 | 99.9% (inactive) | 97.4%
47 | COc1ccc(-c2cc(=S)ss2)cc1 | 61.1% (inactive) | 107%

Row | Compound | parasite load remaining | viability
48 | CN1CCN(C2=Nc3ccccc3Sc3ccc(Cl)cc32)CC1 | 45.5% (inactive) | 130%
49 | CCCNC(C)C(=O)Nc1c(C)csc1C(=O)OC (stereo not given) | 137% (inactive) | 71.1%
50 | O=C(O)Cc1sc(-c2ccccc2)nc1-c1ccc(Cl)cc1 | 43.2% (inactive) | 106%
51 | NS(=O)(=O)c1cc2c(cc1Cl)NC(CC1CCCC1)NS2(=O)=O (stereo not given) | 80.8% (inactive) | 73%
52 | CN(C)CCn1nnnc1SCC1=C(C(=O)O)N2C(=O)[C@@H](NC(=O)Cc3csc(N)n3)[C@H]2SC1 | 47.4% (inactive) and 69.6% (inactive) | 114% and 74.2%
53 | CC(C)(C)C(=O)OCOC(=O)[C@@H]1N2C(=O)[C@@H](NC(=O)[C@H](N)c3ccccc3)[C@H]2SC1(C)C | 105% (inactive) | 75%
54 | COCC(=O)Nc1c(I)c(C(=O)NCC(O)CO)c(I)c(C(=O)N(C)CC(O)CO)c1I (stereo not given) | 103% (inactive) | 104%
55 | C1CCN2C[C@@H]3C[C@@H](CN4CCCC[C@@H]34)[C@H]2C1 | 47.2% (inactive) | 113%
56 | Cc1c(-c2ccccc2)oc2c(C(=O)OCCN3CCCCC3)cccc2c1=O | 46% (inactive) and 89.3% (inactive) | 49.7% and 89.5%
57 | CCCCN1C[C@H](O)[C@@H](O)[C@H](O)[C@H]1CO | 45.7% (inactive) | 77.5%
58 | NC(=O)OCC(O)COc1ccc(Cl)cc1 (stereo not given) | 52.4% (inactive) and 99.4% (inactive) | 46% and 92.9%
59 | CCCCc1cc2ccccc2c(OCCN(C)C)n1 | 105% (inactive) and 71.5% (inactive) | 105% and 79.9%
60 | O=C1[O][Bi][O]c2ccccc21 | 39.8% (inactive) | 103%
61 | C[N+]1(C)CCC(=C(c2ccccc2)c2ccccc2)CC1 | 49.5% (inactive) and 80.3% (inactive) | 48.7% and 94.9%
62 | CC(C)NC[C@@H](O)COc1ccc(CC(N)=O)cc1 | 88.2% (inactive) | 111%
63 | CN1CCCC(CC2c3ccccc3Sc3ccccc32)C1 (stereo not given) | 16% (inactive) and 60.9% (inactive) | 59.4% and 67.6%
